Assay outcomes from PubChem.
An excerpt weighted towards active compounds, which were near 2.4% of everything screened.
D2 ag-1: D2 dopamine receptor (human) agonism; P14416; HEK293 T-REx D2 cells, calcium flux agonist mode; activation, % at 2 µM; 340,000 compounds, 0.53% hits; AID 485358;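 active = activation over 3 SD above normal in the single-dose calcium agonist read, cut at about 30% in these data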
Target sequence (P14416 whole entry, looked up): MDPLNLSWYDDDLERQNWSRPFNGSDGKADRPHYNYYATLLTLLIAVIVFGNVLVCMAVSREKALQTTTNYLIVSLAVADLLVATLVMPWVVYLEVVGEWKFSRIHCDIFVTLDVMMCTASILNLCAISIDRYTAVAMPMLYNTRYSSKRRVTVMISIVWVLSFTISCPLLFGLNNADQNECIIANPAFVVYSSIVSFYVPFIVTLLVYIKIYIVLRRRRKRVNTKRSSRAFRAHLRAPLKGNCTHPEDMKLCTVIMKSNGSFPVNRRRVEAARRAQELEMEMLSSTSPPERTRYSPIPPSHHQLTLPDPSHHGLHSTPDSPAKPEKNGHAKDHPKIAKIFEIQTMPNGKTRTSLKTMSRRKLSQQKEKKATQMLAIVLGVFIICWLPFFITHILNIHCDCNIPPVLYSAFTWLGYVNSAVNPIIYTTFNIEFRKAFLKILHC
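Agonism is scored from calcium flux in a force-coupled, inducible HEK293 cell line expressing D2, read kinetically for 180 s after compound addition against dopamine controls.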
D2 PAM-1: potentiates the human D2 dopamine receptor allosterically. P14416. DiscoveRx D2 beta-arrestin cells, luminescence, 90 min; 100% = 57 uM dopamine signal. potentiation, % (concentration not given with the values). 360,000 compounds, 0.23% hits; in the data active = potentiation above about 50%; inconclusive = mostly about 30% to 49%
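PathHunter beta-arrestin assay in DiscoveRx D2 cells. Compounds were added with an EC20 of dopamine (50 nM final) for 90 min at 37 deg C. Luminescence was read 1 h after detection reagent, with 57 uM dopamine as the EC100 control.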
D2 antagonist: D2 dopamine receptor (human) antagonism; 340,000 compounds, 2% hits; inhibition, % at 10 µM; P14416; HEK293 TREx D2 cells, calcium flux, dopamine EC80; in the data active = inhibition above about 30%; inactive = below that, where a call was filed
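Calcium mobilization kinetics were recorded at 1 s intervals in tetracycline-induced HEK293 T-REx D2 cells, first for 180 s after compound addition and then 180 s after EC80 dopamine.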
D2 ag-2: human D2 receptor agonism in beta-arrestin assay. DiscoveRx PathHunter D2 beta-arrestin, luminescence, 90 min; 100% = 57 uM dopamine signal. activation, % (no concentration beside the values). 360,000 compounds, 0.084% hits. AID 624465. P14416; in the data active = activation above about 40%; inconclusive = between about 15% and that limit
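Agonist mode: compounds alone added to overnight-plated D2 PathHunter cells for 90 min at 37 C, with 57 uM final dopamine (EC100) defining full response. Beta-arrestin recruitment detected by chemiluminescent reagent, read after 1 h at ambient temperature.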
D2 PAM-2: positive allosteric modulators of human D2 dopamine receptor | HEK293 T-REx D2, calcium flux, EC20 dopamine potentiation | 340,000 compounds, 0.34% hits | potentiation, % at 10 µM;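 active = potentiation over 3 SD above the plate norm, cut at about 30% in these data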
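Primary screen. Calcium kinetics in induced HEK293 T-REx D2 cells: compound pre-addition 180 s, EC20 dopamine, 180 s more.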
Large screens that a line does not name were inactive.

Cc1oc(C(C)(C)C)cc1C(=O)NC1CCN(Cc2ccccc2)CC1	D2 antagonist 85
Cc1cccc2sc(N(CCN(C)C)C(=O)/C=C/c3cccs3)nc12	D2 antagonist 32
Cc1ccccc1-c1cc(C(=O)NCc2ccc3c(c2)OCO3)n(CC2CC(c3cccnc3)=NO2)n1 (centres undefined)	D2 antagonist 83
CC(=O)N1CCN(C(=S)c2ccc([N+](=O)[O-])cc2)CC1	D2 antagonist 48
FC(F)(F)c1ccc(Oc2ccccc2Cl)nc1	none
Cc1ccc(-n2cnnn2)c2cccnc12	none
O=C(N/N=C/c1ccc(OC(F)F)cc1)c1ccc(Br)cc1	D2 antagonist 31
COc1cc(OC)c(OC)cc1CN1CCCC(C(=O)c2sccc2C)C1 (centres undefined)	none
CN(CC(=O)Nc1ccccc1)CC(=O)Nc1ccccc1Cl	none
O=C(CN1C(=O)c2ccccc2C1=O)Nc1ccccc1N1CCOCC1	none
c1ccc(-c2noc(CSc3nc4ccccc4o3)n2)cc1	none
O=S1(=O)CCC(S(=O)(=O)N2CCCCCC2)C1 (centres undefined)	none
CCOP(=O)(OCC)/C(=N/OC(=O)c1cccc([N+](=O)[O-])c1)C(N)=O	none
O=C(NCC(c1ccc(F)cc1)N1CCOCC1)c1nn(-c2ccccc2)c(=O)c2ccccc12 (centres undefined)	D2 antagonist 70
COc1ccccc1C1CCN(Cc2ccc(C)cc2)CC1	D2 antagonist 95
NC(=O)C1C(c2ccccc2)=C1c1ccccc1	D2 antagonist 38
CCc1nnc(NC(=O)Cn2nc(-c3ccc(OC)c(OC)c3)ccc2=O)s1	none
O=C(NCCc1ccccc1)c1ccc(-c2ccccc2Cl)o1	D2 antagonist 30
CCOC(=O)c1sc(N)c(C#N)c1COC(=O)CNC(=O)c1cc(OC)c(OC)c(OC)c1	none
O=C(c1ccc(F)cc1)C1CCN(Cc2ccccc2F)CC1	none (no result: D2 ag-1, D2 antagonist, D2 PAM-2)
COc1ccc(C(=O)N2CCCC2)cc1	none (no result: D2 ag-1, D2 antagonist, D2 PAM-2)
CC(C)c1ccc(NC(=O)C2CCN(S(C)(=O)=O)CC2)cc1	none
Clc1ccc(-c2nnc(-c3cccc4ccccc34)o2)cc1	none (no result: D2 ag-1, D2 antagonist, D2 PAM-2)
Cc1ccccc1NC(=O)Nc1nnc(CC(=O)NCc2ccccc2)s1	D2 antagonist 31.5
Cc1cc(=O)n2nc(N3CCCC(C(=O)NCc4ccco4)C3)sc2n1 (centres undefined)	D2 antagonist 36
Nc1cc2c(cc1[N+](=O)[O-])OCCO2	D2 antagonist 47
CCC(=O)NC1CC2CCCC(C1)N2Cc1ccc(C)cc1 (centres undefined)	D2 antagonist 93.4
Cc1cccc(N(CC(=O)NCc2ccco2)C(=O)CCC(=O)Nc2ccccn2)c1C	none
OCc1nc2ccccc2n1CC(O)Cn1ccc2ccccc21 (centres undefined)	D2 PAM-2 32
COCc1nnc(NC(=O)C2CC(=O)N(CCc3ccc(F)cc3)C2)s1 (centres undefined)	D2 antagonist 30
CCC(C)(C)C(=O)Nc1ncc(S(=O)(=O)c2ccc([N+](=O)[O-])cc2)s1	D2 PAM-1 88, D2 PAM-2 31
O=C(COC(=O)Cn1cnc2ccccc2c1=O)Nc1ccc(Cl)c(C(F)(F)F)c1	none
CC(C)CCCN1CCN=C1Nc1ccccc1	D2 antagonist 39.0
Cc1cccc([N+](=O)[O-])c1NC(=O)COC(=O)c1nc2nccc(C)n2n1	D2 antagonist 52.4
Cc1cc(C)c2c(=O)n(CC(=O)NCCCN3CCOCC3)sc2n1	none
Cc1noc(C)c1S(=O)(=O)N1CCC(C(=O)N2CCN(c3ccccc3Cl)CC2)CC1	none
CCN1CCN(CCNC(=O)c2ccc3c(c2)N(Cc2ccc(F)cc2)C(=O)c2ccccc2S3=O)CC1 (centres undefined)	D2 antagonist 55
O=C(Cc1ccccc1)Nc1ccc(C(=O)Nc2ccc(O)cc2)cc1	none
O=C1C(=O)c2ccccc2C(O)=C1c1cccc([N+](=O)[O-])c1	D2 antagonist 48
Cc1ccc(NC(=O)C2OCCc3ccccc32)cc1C (centres undefined)	D2 antagonist 41.5
C[C@H]1CN([C@@H](C)CO)C(=O)CCCn2cc(nn2)CO[C@@H]1CN(C)C(=O)Nc1ccc(F)cc1	none (no result: D2 ag-1, D2 antagonist, D2 PAM-2)
O=C(CSc1ncccn1)N/N=C/c1cccc(OC2CSC2)c1	D2 antagonist 36
COC(=O)C1Sc2[nH]c(=O)sc2C2c3ccccc3OC(=O)C12 (centres undefined)	none
O=C(CCC1CCCCC1)Nc1nccs1	D2 antagonist 43
Cc1ccccc1NC(=O)C1c2cccc[n+]2CC(=O)N1Cc1ccc2c(c1)OCO2 (centres undefined)	none
Nn1c(SC/C=C/c2ccccc2)nnc1-c1ccncc1	D2 antagonist 38
Nc1cnccc1C(=O)O	D2 PAM-1 inconclusive, D2 antagonist 43, D2 ag-2 inconclusive
Nc1c2c(nc3c1CCC3)CCCC2	D2 antagonist 30.7 (no result: D2 PAM-1, D2 ag-2)
CN(c1ccc(C(=O)NCC2CCCO2)cc1)S(=O)(=O)c1ccc(Cl)cc1 (centres undefined)	none (no result: D2 ag-1, D2 antagonist, D2 PAM-2)
C/C(=N/NC(=O)CN(c1ccccc1)S(=O)(=O)c1ccccc1)c1ccccc1O	D2 antagonist 52
CC(=O)Nc1cc(-c2ccccc2)ccc1O	none
COc1ccc(NC(=O)CSc2nnc3c4c(nc(-c5ccccc5)n23)CC(C)(C)OC4)cc1	none
COc1ccc(-c2nnc(SCc3ccccn3)n2C)cc1	none
O=C(Nc1cccc(-c2cc3ccccc3oc2=O)c1)c1ccc(Br)o1	none
COc1ccc(CSCC(=O)N/N=C/c2ccc(OCC(=O)NCc3ccco3)cc2)cc1	none
Cc1cc(=O)n2nc(N3CCC(C(=O)NCc4ccco4)CC3)sc2n1	none
FC(F)(F)COc1ccc(-c2nnc(SCc3ccccc3)o2)cn1	none
COc1ccc(C)cc1NC(=O)CN1CCN(c2ccccc2F)CC1	none
Cc1cccc(CCNC(=O)CC2C(=O)NCCN2Cc2ccccc2C)n1 (centres undefined)	none
c1ccc(CCn2nnnc2CN2CCCc3ccccc32)cc1	none
COC(=O)C1CCN(C(=O)c2ccccc2Oc2ccccc2)CC1	none
Cc1cccc(NC(=S)N2CCN(c3ccccn3)CC2)c1	none
O=C(CCNS(=O)(=O)c1ccccc1)NCCCSc1ccccc1	none
CCc1ccccc1NC(=O)N1CCCC(CCC(=O)N(C)CCc2ccccn2)C1 (centres undefined)	D2 antagonist 33
COCCNC(=O)C1(C)CCN(C(=O)c2cc(C)n(C(C)(C)C)n2)C1 (centres undefined)	none (no result: D2 ag-1, D2 antagonist, D2 PAM-2)
O=C(O)CCc1ccc(-c2ccc(Cl)cc2)n1CC(=O)Nc1ccccc1	D2 PAM-2 36
Cc1ccc(-n2c(N)cc(=O)nc2SCC(=O)N2CCN(c3ccccc3)CC2)cc1C	none
O=C(CSCc1c(F)cccc1Cl)NCc1ccncc1	none
